According to PubChem BioAssay (NCATS):
Active and inactive are the calls of the source. The call rests on the fitted dose curve; in most records, active means well fitted curve in the direction sought with a large enough effect; inconclusive means small, poorly fitted or top-dose-only effect, or another doubt; inactive means no such curve, though single readings can be large or run the other way.

The compounds below were run against Galactokinase (Homo sapiens) (UniProt P51570) (assay: qHTS Validation Assay for Inhibitors of Human Galactokinase (GALK) (AID 493189)). Details: purified human GALK enzyme activity, qHTS 7-point titration; series mostly up to 57.5 µM.
Sequence of Galactokinase (Homo sapiens) (P51570 whole entry, looked up): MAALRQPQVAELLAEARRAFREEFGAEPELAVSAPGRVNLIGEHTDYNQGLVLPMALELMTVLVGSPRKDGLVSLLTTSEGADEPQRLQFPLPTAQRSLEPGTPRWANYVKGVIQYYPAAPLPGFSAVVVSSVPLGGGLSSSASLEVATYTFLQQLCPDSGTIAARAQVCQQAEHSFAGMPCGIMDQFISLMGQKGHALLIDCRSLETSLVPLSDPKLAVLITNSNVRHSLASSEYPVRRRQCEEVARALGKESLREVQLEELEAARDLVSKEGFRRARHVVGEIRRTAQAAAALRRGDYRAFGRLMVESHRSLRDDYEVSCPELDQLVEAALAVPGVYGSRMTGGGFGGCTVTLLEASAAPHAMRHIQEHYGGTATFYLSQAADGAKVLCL
Description: NIH Molecular Libraries Probe Production Centers Network [MLPCN]
NIH Chemical Genomics Center [NCGC]
Assay Submitter (PI): Kent Lai (University of Utah School of Medicine, 50 N Mario Capecchi Drive, Salt Lake City, UT 84132)
Inherited deficiency of galactose-1-phosphate uridyltransferase (GALT) can result in a potentially lethal disorder called Classic Galactosemia (OMIM 230400). Several lines of evidence indicate that an elevated level of galactose-1-phosphate (gal-1-p), the product of galactokinase (GALK), is a major, if not sole, pathogenic mechanism in patients with classic galactosemia. Therefore, finding inhibitors of GALK is a potential novel therapy for this inherent metabolic disease and is the long term goal of this project.
GALK (provided by the assay submitter) was assayed using ATP and D-(+)-Galactose (Sigma-Aldrich cat# G0750) as substrates. Promega Kinase-Glo Plus (cat# V3774) technology was used to detect the residual ATP following kinetic reaction. Briefly, the Kinase-Glo Plus contains Ultra-Glo [2] luciferase and D-luciferin which generates a bioluminescence signal from the remaining ATP.
NCGC Assay Protocol Summary:
Three uL/well of ATP-buffer solution (35 uM ATP, 20mM HEPES pH8.0, 5 mM MgCl2, 60 mM NaCl, 1 mM DTT, 0.01% BSA final concentration) was dispensed into 1536-well, assay plates (Greiner, solid white medium-binding plates) with Aurora Discovery BioRAPTR Flying Reagent Dispenser (FRD; Beckton-Dickenson). Compound solution (23 nL) was transferred to the assay plate using the Kalypsys 1536-pin tool. One uL/well GALK-galactose solution (5 nM GALK, 100 uM galactose, 20 mM HEPES pH8.0, 5 mM MgCl2, 60 mM NaCl, 1 mM DTT, 0.01% BSA final concentration) was then added using the FRD yielding a total kinase reaction volume of 4 uL/ well. After 1 hour of room temperature incubation, 4 uL Kinase-Glo Plus reagent was added for a final assay volume of 8 uL/ well. Luminescence was detected with the ViewLux plate reader (Perkin Elmer, Waltham, MA) after 10 min incubation using a 1 sec exposure time and 2x binning.

Row | SMILES | outcome
1 | CC(=O)OC(C)C[N+](C)(C)C (stereo not given) | inactive
2 | NC(N)=NC(=O)Cc1c(Cl)cccc1Cl | inactive
3 | Fc1ccc(C(c2ccc(F)cc2)N2CCN(C/C=C/c3ccccc3)CC2)cc1 | inactive
4 | CC1=NS(=O)(=O)c2cc(Cl)ccc2N1 | inactive
5 | CN(C)CCN(Cc1cccs1)c1ccccn1 | inactive
6 | COC(=O)C1=C(C)NC(C)=C(C(=O)OCCN(C)Cc2ccccc2)C1c1cccc([N+](=O)[O-])c1 (stereo not given) | inactive
7 | N[C@@H](COP(=O)(O)O)C(=O)O | inactive
8 | COc1cc(Cc2cnc(N)nc2N)cc(OC)c1OC | inactive
9 | CCCN(CCC)CCc1cccc2c1CC(=O)N2 | inactive
10 | CCN(CC)CCOCCOC(=O)C1(c2ccccc2)CCCC1 | inactive
11 | CN(C)CC/C=C1\c2ccccc2COc2ccccc21 | inactive
12 | CCCCNc1ccc(C(=O)OCCN(C)C)cc1 | inactive
13 | O=C1NCN(c2ccccc2)C12CCN(CCCC(c1ccc(F)cc1)c1ccc(F)cc1)CC2 | inactive
14 | CC(=O)Oc1cc(C(C)C)c(OCCN(C)C)cc1C | inactive
15 | OC(CCN1CCCCC1)(c1ccccc1)C1CCCCC1 (stereo not given) | inactive
16 | CCOC(=O)C1=C(C)NC(C)=C(C(=O)OC)C1c1cccc([N+](=O)[O-])c1 (stereo not given) | inactive
17 | CSc1ccc(C(=O)c2[nH]c(=O)[nH]c2C)cc1 | inactive
18 | CN=C(NC#N)NCCSCc1nc[nH]c1C | inactive
19 | CNCCCN1c2ccccc2CCc2ccccc21 | inactive
20 | CCc1cccc(N(C)C(N)=Nc2cccc3ccccc23)c1 | inactive

Row | SMILES | outcome
21 | CCOC(=O)C1=C(C)NC(C)=C(C(=O)OC)C1c1cccc(Cl)c1Cl (stereo not given) | inactive
22 | NC(N)=N/N=C/c1c(Cl)cccc1Cl | inactive
23 | COCCc1ccc(OCC(O)CNC(C)C)cc1 (stereo not given) | inactive
24 | CN/C(=C\[N+](=O)[O-])NCCSCc1ccc(CN(C)C)o1 | inactive
25 | CCCNC(C)C(=O)Nc1ccccc1C (stereo not given) | inactive
26 | Nc1c2c(nc3ccccc13)CCCC2O (stereo not given) | inactive
27 | CCCN(CCC)C(=O)C(CCC(=O)O)NC(=O)c1ccccc1 (stereo not given) | inactive
28 | CN1CCN(CC(=O)N2c3ccccc3C(=O)Nc3cccnc32)CC1 | inactive
29 | C#CCN(C)CCCOc1ccc(Cl)cc1Cl | inactive
30 | CN(C)C(=O)Oc1cccc([N+](C)(C)C)c1 | inactive
31 | CCN1CCC[C@H]1CNC(=O)c1c(O)c(Cl)cc(Cl)c1OC | inactive
32 | CN(C(=O)CCCOc1ccc2[nH]c(=O)ccc2c1)C1CCCCC1 | inactive
33 | NS(=O)(=O)c1cc2c(cc1Cl)NC(C1CC3C=CC1C3)NS2(=O)=O (stereo not given) | inactive
34 | C(=C\c1ccccc1)/CN1CCN(C(c2ccccc2)c2ccccc2)CC1 | inactive
35 | C[C@]12CCC(=O)C=C1CC[C@@H]1[C@@H]2CC[C@@]2(C)[C@H]1CC[C@]2(O)C(=O)CO | inactive
36 | CCN(CC)CCNC(=O)c1cc(S(C)(=O)=O)ccc1OC | inactive
37 | Cc1ccc(Cl)c(Nc2ccccc2C(=O)O)c1Cl | inactive
38 | CCCOc1ccccc1-c1nc2n[nH]nc2c(=O)[nH]1 | inactive
39 | NC(=O)c1ncn([C@@H]2O[C@H](CO)[C@@H](O)[C@H]2O)c1O | inactive
40 | NCCCNCCSP(=O)(O)O | inactive
